Bioassay records deposited in PubChem BioAssay by Broad Institute.
A selection: hits, their analogues and other compounds. The true share with any hit is near 2.9%.
PfHsp90 yeast 2 – reduces growth (ATP signal) of yeast expressing P. falciparum Hsp90 | S. cerevisiae expressing PfHsp90, BacTiter-Glo ATP, 48 h; yeast lacking PDR1 and PDR3 efflux regulators | inhibition, % at 9.4 µM | hit rate 0.32% among 310,000 | AID 504621;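 active = every replicate shows inhibition above about 80%, whatever the replicate mean, limit read from the data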;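 note: 0% = DMSO neutral controls and 100% = 20 µM radicicol positive controls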
Wnt act – Wnt/beta-catenin pathway activation; Wnt/beta-catenin reporter cell assay, activator, plate reader; activation, % at 9.35 µM; hit rate 1.2% among 300,000; AID 743398; in the data active = activation above about 30%, passing the limit was not always enough;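 note: 0% = neutral control wells and 100% = positive control wells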
NSD2 inh – inhibitors of human histone methyltransferase NSD2; O96028; NSD2 peptide methylation, AlphaScreen, 120 min; inhibition, % at 12.5 µM; hit rate 0.54% among 310,000; in the data active = inhibition above about 50%
Glyco luc inh – blocks N-linked glycosylation in D54 reporter cells; D54 ERlucT glycosylation luciferase reporter, 24 h; percent of 100 nM tunicamycin response; reporter increase, % at 12.5 µM; hit rate 0.23% among 360,000; AID 588692;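 active = mean luciferase reporter signal, scaled so untreated is 0 and the glycosylation-blocking control 100, at or above a set limit in every replicate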;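 note: luciferase carries N-glycosylation sites so blocking glycosylation raises the light; 0% = median of neutral control wells and 100% = median of 100 nM tunicamycin wells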
MITF TRPM1 inh – inhibitors of MITF-driven TRPM1 promoter in melanoma cells. hit rate 0.83% among 330,000. inhibition, % at 12.5 µM. AID 488899. SK-MEL-5 TRPM1 promoter luciferase, 24 h;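 active = mean inhibition across replicates of 60% or more, whatever share of single replicates reaches that level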
MITF act – increases MITF-driven TRPM1 promoter luciferase signal; hit rate 0.75% among 300,000; SK-MEL-5 TRPM1-promoter luciferase, 24 h; % of positive control, neutral wells = 0; activation, % at 12.5 µM;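 active = mean activation of at least 80% with every replicate also reaching 80%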;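 note: 0% = neutral control wells and 100% = parthenolide positive control wells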
Alpha artifact – counter-screen for NSD2 inhibitors: AlphaScreen artifacts. shares compounds with NSD2 inh. AlphaScreen artifact counterscreen, preloaded methylated H4 peptide. AC35, µM (highest dose often 10 µM), for the others: at the highest dose activity change, negative = signal loss. hit rate 9.4% among 1,500; call rule not given here
Starred values were filed as active, the others as inactive; nt = no result given; + = active, no number.

SMILES	PfHsp90 yeast 2	Wnt act	NSD2 inh	Glyco luc inh	MITF TRPM1 inh	MITF act	Alpha artifact
Oc1c(Cl)cc(CN2CCOCC2)c2cccnc12	nt	-23	4	2	55	-55	nt
c1ccc(-c2ccc(C3=Nn4c(nnc4-c4ccccc4)SC3)cc2)cc1	nt	nt	0	nt	nt	nt	nt
CCOC(=O)c1cc(NC(=O)CN2CCCC2)cc(C(=O)OCC)c1	-1	-3	96*	0	3	1	-4%
O=C1CC(N2CCOCC2)=NN1c1ccc([N+](=O)[O-])cc1	20	4	110*	0	-4	nt	0%
Cc1ccc(C2=NC(=O)/C(=C/c3cc(O)c(O)c(Br)c3)S2)cc1	-11	-1	120*	5	3	-2	8.2µM*
COc1ccccc1C(=O)Nc1ccccc1C(=O)N1CCCC1	19	-2	-2	0	15	-13	nt
COc1ccc(Nc2cc(C)nc3ccccc23)cc1	-19	0	2	0	3	-1	nt
CC(=O)Nc1ccc(S(=O)(=O)Nc2nc3ccccc3nc2-n2ccc(=NC(=O)c3ccc(F)cc3)cc2)cc1	nt	-2	0	2	-4	0	nt
C[C@H]1[C@H](N(Cc2ccccc2)Cc2ccccc2)CC[C@@]23CCCN2C(=O)CCC[C@@H]13	nt	nt	1	nt	nt	nt	nt
COc1cccc(CN(C)C(=O)c2cc(COc3c(F)cccc3F)on2)c1	nt	1	99*	0	-7	8	3%
CCN1/C(=C/c2ccc3ccccc3[n+]2CCCS(=O)(=O)[O-])C=Cc2cc(C)ccc21	16	0	nt	-2	6	-2	nt
Cc1c(N=NC2=C(O)CC(C)(C)CC2=O)c(=O)n(-c2ccccc2)n1C	2	-3	96*	2	13	-10	-2%
O=C1Nc2ccccc2/C1=N\N=C\c1ccc(O)c(O)c1	7	5	119*	-1	-2	2	3µM*
COc1ccc(C(=O)N[C@H](C(=O)NCc2ccc(C)cc2)C(C)C)cc1	-20	-2	75*	1	-10	9	-3%
CCOc1cc(/C=C2\C(=O)NN(c3ccccc3)C2=O)cc([N+](=O)[O-])c1O	0	-1	111*	0	6	-8	-10%
CC1CCCC(NC(=O)COC(=O)c2c[nH]c(=O)[nH]c2=O)C1C (stereo unspecified)	30	-1	78*	1	-3	3	-6%
CO[C@@H]1[C@H](O)CC[C@]2(O)CN(c3ccccc3)[C@](C)([C@H](O)CC=C(C)C)[C@@H]12	nt	-4	nt	nt	nt	nt	nt
CCOc1ccc(NS(=O)(=O)c2ccc(C(=O)NNC(=O)c3ccccc3O)cc2)cc1	24	-4	1	0	12	-11	nt
Cc1cc(N2CCN(S(C)(=O)=O)C[C@H]2C)ccc1N1CCN(Cc2ccccc2)[C@H](C)C1	nt	-4	nt	nt	nt	nt	nt
CC1CCCCC12NC(=O)N(CC(=O)NC(=O)NCc1ccco1)C2=O (stereo unspecified)	-21	nt	121*	0	8	-8	5%
CCOC(=O)CN(C(=O)COc1nc(-c2ccccc2)cc(C)c1C#N)c1ccccc1	9	0	71*	1	10	-9	-1%
CCCN1CCCCC(NC(=O)c2cccs2)C1=O (stereo unspecified)	nt	-4	-2	nt	nt	nt	nt
COC(=O)CCCC(=O)NC1CC(C)(C)Cc2c1cnn2-c1ccc(C)cc1 (stereo unspecified)	1	3	55*	1	15	-13	-1%
Cc1cc2c(c(=O)o1)[C@@]1(C(=O)N(C)c3ccccc31)C1=C(CC3(CCCCC3)OC1=O)O2	nt	0	nt	nt	nt	nt	nt
O=C(/C=C/c1ccc([N+](=O)[O-])cc1)N(c1ccccn1)C1CCCCC1	-17	0	1	5	-13	5	nt
SMILES	PfHsp90 yeast 2	Wnt act	NSD2 inh	Glyco luc inh	MITF TRPM1 inh	MITF act	Alpha artifact
CN1CCC(=NNC(=O)c2cn(-c3ccccc3)nc2-c2ccccc2)CC1	-1	2	53*	-1	9	-8	1%
CN(C)c1ncnc2c1ncn2-c1ccccc1	nt	4	-2	7	-24	26	nt
COc1cccc(C2c3c(oc4ccccc4c3=O)C(=O)N2CCCN(C)C)c1OC (stereo unspecified)	-9	nt	60*	0	15	-16	0%
CC(=O)c1ccc(NC(=O)CCNC(=O)c2ccc(Cl)cc2)cc1	-20	4	1	-1	-14	16	nt
Cc1ccc(N2C(=O)N(CC(=O)Nc3cccc([N+](=O)[O-])c3C)C(=O)C2C)cc1 (stereo unspecified)	6	0	92*	-1	-7	8	-4%
C[C@H]1[C@@H](c2ccccc2)Oc2ccc(Cl)cc2S(=O)(=O)N1Cc1cccc(Cl)c1	nt	-3	nt	nt	nt	nt	nt
